The target in assay [1] is Nuclear receptor subfamily 1 group I member 2 (Homo sapiens) (UniProt O75469). Kind of assay: NVS_NR_hPXR: NovaScreen (NVS) Nuclear Receptor Binding Assay for human Pregnane X Receptor (PXR) (AID 2283365).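 Also: a drop in FRET signal versus DMSO baseline means the compound binds.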 The essentials:
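Cell-free binding assay with extracted human PXR protein, read by TR-FRET 2 h after dosing; loss of signal relative to DMSO baseline indicates binding. Primary screen at 25 uM in duplicate, actives retested in concentration series.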

Assay [2] has as its target Peroxisome proliferator-activated receptor gamma (Homo sapiens) (UniProt P37231). The experiment in a line: NVS_NR_hPPARg: NovaScreen (NVS) Nuclear Receptor Binding Assay for human Peroxisome Proliferator-activated Receptor gamma (PPARg) (AID 2283370). Put shortly: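 Cell-free binding to extracted PPARg protein, read by fluorescence polarization 2 h after dosing; loss of signal relative to DMSO baseline marks displacement. Primary screen in duplicate at 25 uM, actives retested in concentration series.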

The target of assay [3] is Agonist Androgen Response Element (ARE), AR (gene 367) (UniProt P10275). The experiment in a line: OT_AR_ARELUC_AG_1440: Odyssey Thera (OT) 24-hour CHO-K1 Luciferase Assay for Agonist Androgen Response Element (ARE) (AID 2283379). Put shortly: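 CHO-K1 cells carrying an ARE-driven luciferase reporter were exposed to compounds for 24 h. Luminescence was then read after adding a D-luciferin/ATP mix, and activity was scored as a gain in signal over DMSO vehicle.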
Chain of Agonist Androgen Response Element (ARE), AR (gene 367) (P10275 whole entry, looked up): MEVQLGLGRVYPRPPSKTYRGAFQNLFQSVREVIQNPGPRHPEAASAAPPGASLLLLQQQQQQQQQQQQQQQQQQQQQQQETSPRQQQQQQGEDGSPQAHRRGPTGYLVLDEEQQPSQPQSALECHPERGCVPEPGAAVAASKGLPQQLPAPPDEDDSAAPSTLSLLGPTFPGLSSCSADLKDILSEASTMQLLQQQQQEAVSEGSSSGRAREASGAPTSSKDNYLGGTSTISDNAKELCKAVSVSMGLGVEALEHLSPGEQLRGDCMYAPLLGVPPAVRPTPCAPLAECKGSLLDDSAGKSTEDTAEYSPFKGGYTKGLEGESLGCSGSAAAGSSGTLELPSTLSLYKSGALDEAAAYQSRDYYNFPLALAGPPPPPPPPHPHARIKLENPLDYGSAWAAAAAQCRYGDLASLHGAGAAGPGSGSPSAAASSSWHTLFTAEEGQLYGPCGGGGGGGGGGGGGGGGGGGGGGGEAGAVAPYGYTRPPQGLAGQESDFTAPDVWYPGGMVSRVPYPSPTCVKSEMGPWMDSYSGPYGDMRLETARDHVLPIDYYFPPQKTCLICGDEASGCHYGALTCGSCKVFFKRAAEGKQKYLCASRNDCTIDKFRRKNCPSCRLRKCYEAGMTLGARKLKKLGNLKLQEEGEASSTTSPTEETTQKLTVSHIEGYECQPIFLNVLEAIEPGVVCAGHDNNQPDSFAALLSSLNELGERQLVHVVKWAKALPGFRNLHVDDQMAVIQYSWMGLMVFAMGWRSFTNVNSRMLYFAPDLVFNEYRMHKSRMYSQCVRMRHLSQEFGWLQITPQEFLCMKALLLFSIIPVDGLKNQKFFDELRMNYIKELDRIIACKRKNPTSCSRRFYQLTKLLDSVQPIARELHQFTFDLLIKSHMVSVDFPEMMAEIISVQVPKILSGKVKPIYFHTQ

Assay [4] concerns the target Estrogen receptor beta (Homo sapiens) (UniProt Q92731). The experiment in a line: OT_ER_ERbERb_1440: Odyssey Thera (OT) 24-hour HEK293T Protein-Complementation Assay for Estrogen Receptor-beta/-beta Homodimer (AID 2283380).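 Also: scored as signal increase over DMSO baseline for both agonists and antagonists.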 Put shortly:
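HEK293T cells stably expressing ER beta LBD (aa 310-547) homodimer fragment-complementation reporter, dosed 24 h. Cells formaldehyde-fixed, Draq5-stained; gain in nuclear (agonist) or nuclear plus cytoplasmic (antagonist) fluorescence versus DMSO read by laser scanning cytometry.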

Assay [5] concerns the target Estrogen receptor (Homo sapiens) (UniProt P03372). Kind of assay: OT_ERa_GFPERaERE_0480: Odyssey Thera (OT) 8-hour HeLa Transcription Induction Assay for Estrogen Receptor (AID 2283381; active = hit-call score of the fitted dose curve at least 0.9, where 1 is the maximum; inactive = score below 0.9). The essentials:
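HeLa cells dosed with compound and imaged by fluorescence microscopy at 8 h; GFP induction from an ERE reporter quantified by high-content image analysis and fitted as gain of signal against DMSO baseline.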

For assay [6] the target is unchanged. Kind of assay: OT_ERa_GFPERaERE_0120: Odyssey Thera (OT) 2-hour HeLa Transcription Induction Assay for Estrogen Receptor (AID 2283382). The essentials:
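HeLa cells were dosed with test chemical and read 2 hours later for GFP-ERα/ERE-linked fluorescent protein induction by fluorescence microscopy. Gain-of-signal was fitted relative to DMSO baseline, quantified by high content image analysis.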

In assay [7] the target is Peroxisome proliferator-activated receptor gamma (Homo sapiens) (UniProt P37231). The experiment in a line: OT_PPARg_PPARgSRC1_0480: Odyssey Thera (OT) 8-hour Protein-Complementation Assay for Peroxisome Proliferator-activated Receptor Gamma / SRC-1 Co-activator (AID 2283387).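 Also: nuclear to cytoplasmic split Venus YFP fluorescence ratio reporting PPARg SRC-1 interaction.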 The essentials:
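Protein-fragment complementation in HEK293T: Venus YFP halves (residues 1-158, 159-239, mutated to IFP1/IFP2) fused to PPARg/SRC-1. 8 h exposure; N/C ratio at 488 nm; DMSO negative control.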

In assay [8] the target is Glucocorticoid receptor (Homo sapiens) (UniProt P04150). Kind of assay: NVS_NR_hGR: NovaScreen (NVS) Nuclear Receptor Binding Assay for human Glucocorticoid Receptor (GR) (AID 2283363).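 As to AC50: activity is loss of specific radioligand binding signal relative to DMSO.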 Put shortly:
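Cell-free radioligand displacement assay on extracted human GR, read 16 h after dosing by filter-based scintillation counting. Screened in duplicate at 25 uM, then concentration series for actives; loss of signal versus DMSO baseline.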

Assay [9] addresses human Norepinephrine Transporter (NET), SLC6A2 (gene 6530) (UniProt P23975). Kind of assay: NVS_TR_hNET: NovaScreen (NVS) Transporter Assay for human Norepinephrine Transporter (NET) (AID 2283377).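 As to AC50: displacement of radioligand from human NET seen as loss of scintillation signal.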 Put shortly: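 Cell-free radioligand binding using CHO-derived membrane protein expressing human NET, read by filter scintillation counting 1 h after dosing; loss of signal vs DMSO. Initial duplicate screen at 25 uM, actives retested in concentration series.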

Assay [10] has as its target Bile acid receptor (Homo sapiens) (UniProt Q96RI1). Kind of assay: OT_FXR_FXRSRC1_0480: Odyssey Thera (OT) 8-hour HEK293T Protein-Complementation Assay for Farnesoid X receptor/SRC-1 Co-activator (AID 2283383). The essentials: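 HEK293T cells expressing FXR and SRC-1 fused to reporter fragments were dosed with compound for 8 h; fluorescence from the reconstituted reporter marked co-activator recruitment. Gain of signal was fitted against the DMSO baseline.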

The target of assay [11] is Retinoic acid receptor RXR-alpha (Homo sapiens) (UniProt P19793). Kind of assay: OT_NURR1_NURR1RXRa_0480: Odyssey Thera (OT) 8-hour HEK293T Protein Complementation Assay for Nurr1/retinoid X receptor (RXR) (AID 2283385). Put shortly:
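HEK293T cells expressing Nurr1 and RXRα fused to reporter fragments were dosed with compound for 8 hours. Complex formation was read as fluorescence intensity and analysed as gain of signal against DMSO as baseline.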

The target is the same in assay [12]. The experiment in a line: OT_NURR1_NURR1RXRa_1440: Odyssey Thera (OT) 24-hour HEK293T Protein Complementation Assay for Nurr1/retinoid X receptor (RXR) (AID 2283386). Put shortly: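 HEK293T cells were dosed with compound and read 24 h later by fluorescence intensity in a protein-fragment complementation format, where Nurr1–RXRα interaction reconstitutes a split reporter. Activity was fitted as gain of signal relative to DMSO baseline.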

For assay [13], the target named is guinea pig Sigma Receptor, Non-selective Binding, SIGMAR1 (gene 100135589) (UniProt Q60492). Kind of assay: NVS_OR_gSIGMA_NonSelective: NovaScreen (NVS) Nuclear Receptor Binding Assay for guinea pig Sigma Receptor, Non-selective Binding (AID 2283367). The essentials: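 Radioligand displacement on guinea pig brain membranes, read by filter-based scintillation counting 1 h after dosing. Loss of signal versus DMSO; initial duplicate single-point screen at 25 uM, actives followed in concentration series.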
Chain of guinea pig Sigma Receptor, Non-selective Binding, SIGMAR1 (gene 100135589) (Q60492 whole entry, looked up): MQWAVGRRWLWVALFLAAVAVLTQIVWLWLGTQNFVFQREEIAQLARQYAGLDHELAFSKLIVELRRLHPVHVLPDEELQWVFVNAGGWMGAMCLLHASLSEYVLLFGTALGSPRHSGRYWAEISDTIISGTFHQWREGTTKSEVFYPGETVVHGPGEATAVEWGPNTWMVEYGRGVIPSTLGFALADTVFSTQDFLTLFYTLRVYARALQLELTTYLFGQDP

Assay [14] addresses human Dopamine Transporter (DAT), SLC6A3 (gene 6531) (UniProt Q01959). Kind of assay: NVS_TR_hDAT: NovaScreen (NVS) Transporter Assay for human Dopamine Transporter (DAT) (AID 2283374).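 Also: activity means loss of bound radioligand signal relative to DMSO.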 The essentials: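 Cell-free radioligand displacement binding at human DAT, 1 h after dosing, with filtration and scintillation counting. Primary screen in duplicate at 25 uM, actives then in concentration series. Loss of bound signal versus DMSO scored.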

Assay [15] relates to guinea pig Dopamine Transporter (DAT), gene 100714898. The experiment in a line: NVS_TR_gDAT: NovaScreen (NVS) Transporter Assay for guinea pig Dopamine Transporter (DAT) (AID 2283369).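 Also: active compounds lower bound radioligand signal relative to DMSO.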 The essentials:
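Guinea pig striatal membranes; radioligand displacement measured by filter-based scintillation counting 2 h after dosing. Initial duplicate screen at 25 uM, then concentration-response up to 50 uM for hits; loss of signal versus DMSO baseline.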

The target in assay [16] is human Serotonin Transporter (SERT), SLC6A4 (gene 6532) (UniProt P31645). The experiment in a line: NVS_TR_hSERT: NovaScreen (NVS) Transporter Assay for human Serotonin Transporter (SERT) (AID 2283372). The essentials:
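Radioligand binding to native SERT in human platelet membranes, read by filter-based scintillation counting 1 h after dosing. Primary screen in duplicate at 25 uM; actives followed up in concentration series; loss of signal versus DMSO baseline.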

The target of assay [17] is rat Serotonin Transporter (SERT), Slc6a4 (gene 25553) (UniProt P31652). Kind of assay: NVS_TR_rSERT: NovaScreen (NVS) Transporter Assay for rat Serotonin Transporter (SERT) (AID 2283375). Put shortly: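 Rat forebrain membranes were incubated with test chemical for 1 hour; radioligand binding to SERT was measured by filter-based scintillation counting. Primary screen ran in duplicate at 25 uM, with actives followed up in concentration series; DMSO served as negative control.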

Assay [18] deals with mouse Estrogen Receptor alpha (Era), Esr1 (gene 13982) (UniProt P19785). The experiment in a line: NVS_NR_mERa: NovaScreen (NVS) Nuclear Receptor Binding Assay for mouse Estrogen Receptor alpha (Era) (AID 2283378).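 Also: hit means loss of bound radioligand signal relative to DMSO.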 The essentials:
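Cell-free radioligand binding with extracted mouse Era protein; competitive displacement of radiolabelled ligand, read by filter-based scintillation counting 18 hours after dosing. Loss of signal versus DMSO baseline taken as binding; single screening concentration 25 uM, actives followed in concentration series.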

Where “and” joins values, the source holds several entries; their conditions need not be identical. Identical values can stand only once. Records with an inconclusive call do not appear. More than one record can exist for a structure, and the calls need not agree. Calls of active or inactive are those of the source. The calls were made as follows, unless noted: active = hit-call score of the fitted dose curve at least 0.9, where 1 is the maximum; inconclusive = response in the unintended direction; inactive = score below 0.9.

Chain of Retinoic acid receptor RXR-alpha (Homo sapiens) (P19793 whole entry, looked up, the tested form may be a part): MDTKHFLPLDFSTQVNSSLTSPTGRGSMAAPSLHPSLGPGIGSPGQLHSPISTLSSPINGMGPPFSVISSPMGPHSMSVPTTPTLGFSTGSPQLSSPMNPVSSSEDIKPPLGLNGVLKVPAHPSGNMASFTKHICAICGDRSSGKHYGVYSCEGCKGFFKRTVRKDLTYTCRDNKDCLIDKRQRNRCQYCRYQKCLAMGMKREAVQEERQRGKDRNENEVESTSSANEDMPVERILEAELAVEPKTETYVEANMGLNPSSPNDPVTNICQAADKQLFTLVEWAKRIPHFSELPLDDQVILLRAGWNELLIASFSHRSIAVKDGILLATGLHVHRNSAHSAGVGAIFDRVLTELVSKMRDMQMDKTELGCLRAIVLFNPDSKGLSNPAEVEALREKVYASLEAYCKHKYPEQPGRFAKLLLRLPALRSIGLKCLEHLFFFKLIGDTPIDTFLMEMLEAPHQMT
Chain of Glucocorticoid receptor (Homo sapiens) (P04150 whole entry, looked up): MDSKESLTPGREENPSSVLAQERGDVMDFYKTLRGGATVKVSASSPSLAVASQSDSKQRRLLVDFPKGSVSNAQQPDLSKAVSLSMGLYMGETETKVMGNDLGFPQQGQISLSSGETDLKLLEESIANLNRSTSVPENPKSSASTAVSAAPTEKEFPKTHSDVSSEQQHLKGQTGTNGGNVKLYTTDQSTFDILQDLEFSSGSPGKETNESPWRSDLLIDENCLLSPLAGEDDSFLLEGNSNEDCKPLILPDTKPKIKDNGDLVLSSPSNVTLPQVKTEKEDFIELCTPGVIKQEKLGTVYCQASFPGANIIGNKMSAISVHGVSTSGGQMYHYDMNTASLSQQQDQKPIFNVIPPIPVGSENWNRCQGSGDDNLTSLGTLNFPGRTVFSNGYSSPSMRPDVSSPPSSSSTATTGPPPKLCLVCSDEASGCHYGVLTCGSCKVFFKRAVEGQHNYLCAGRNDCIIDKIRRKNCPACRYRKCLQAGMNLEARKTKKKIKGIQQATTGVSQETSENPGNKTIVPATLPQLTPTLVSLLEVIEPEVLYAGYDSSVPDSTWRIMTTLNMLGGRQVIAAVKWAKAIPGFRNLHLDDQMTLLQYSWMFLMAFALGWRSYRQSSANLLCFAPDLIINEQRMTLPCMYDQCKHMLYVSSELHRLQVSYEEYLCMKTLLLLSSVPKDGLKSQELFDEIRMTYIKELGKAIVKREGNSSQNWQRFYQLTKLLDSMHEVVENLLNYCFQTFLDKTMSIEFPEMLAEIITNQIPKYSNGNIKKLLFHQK
Chain of Bile acid receptor (Homo sapiens) (Q96RI1 whole entry, looked up, the tested form may be a part): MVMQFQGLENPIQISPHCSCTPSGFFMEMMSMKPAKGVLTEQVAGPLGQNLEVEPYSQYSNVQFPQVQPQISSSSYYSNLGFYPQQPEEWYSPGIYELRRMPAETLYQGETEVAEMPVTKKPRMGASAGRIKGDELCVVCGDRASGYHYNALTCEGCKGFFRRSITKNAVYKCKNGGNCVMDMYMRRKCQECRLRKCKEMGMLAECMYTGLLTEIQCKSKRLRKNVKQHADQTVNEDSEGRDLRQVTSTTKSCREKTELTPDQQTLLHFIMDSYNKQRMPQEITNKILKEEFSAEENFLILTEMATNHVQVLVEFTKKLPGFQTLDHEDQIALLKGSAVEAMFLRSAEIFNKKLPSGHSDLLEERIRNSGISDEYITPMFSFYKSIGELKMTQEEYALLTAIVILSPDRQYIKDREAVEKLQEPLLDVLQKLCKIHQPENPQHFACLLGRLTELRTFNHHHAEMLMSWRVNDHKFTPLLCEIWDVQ
Chain of Peroxisome proliferator-activated receptor gamma (Homo sapiens) (P37231 whole entry, looked up, the tested form may be a part): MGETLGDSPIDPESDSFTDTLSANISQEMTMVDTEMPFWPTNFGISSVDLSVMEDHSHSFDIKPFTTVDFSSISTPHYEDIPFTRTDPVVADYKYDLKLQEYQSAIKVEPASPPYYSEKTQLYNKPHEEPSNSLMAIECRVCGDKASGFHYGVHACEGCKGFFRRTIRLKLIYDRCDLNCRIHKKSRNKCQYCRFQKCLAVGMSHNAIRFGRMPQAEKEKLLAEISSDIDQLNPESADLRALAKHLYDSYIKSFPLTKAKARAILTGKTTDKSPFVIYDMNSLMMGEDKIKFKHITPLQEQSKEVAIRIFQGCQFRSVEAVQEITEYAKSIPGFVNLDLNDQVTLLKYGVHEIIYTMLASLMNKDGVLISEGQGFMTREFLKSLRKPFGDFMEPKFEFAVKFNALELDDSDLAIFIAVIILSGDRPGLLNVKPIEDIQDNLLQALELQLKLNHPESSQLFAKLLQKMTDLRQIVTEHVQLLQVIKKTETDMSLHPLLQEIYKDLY
Chain of Nuclear receptor subfamily 1 group I member 2 (Homo sapiens) (O75469 whole entry, looked up): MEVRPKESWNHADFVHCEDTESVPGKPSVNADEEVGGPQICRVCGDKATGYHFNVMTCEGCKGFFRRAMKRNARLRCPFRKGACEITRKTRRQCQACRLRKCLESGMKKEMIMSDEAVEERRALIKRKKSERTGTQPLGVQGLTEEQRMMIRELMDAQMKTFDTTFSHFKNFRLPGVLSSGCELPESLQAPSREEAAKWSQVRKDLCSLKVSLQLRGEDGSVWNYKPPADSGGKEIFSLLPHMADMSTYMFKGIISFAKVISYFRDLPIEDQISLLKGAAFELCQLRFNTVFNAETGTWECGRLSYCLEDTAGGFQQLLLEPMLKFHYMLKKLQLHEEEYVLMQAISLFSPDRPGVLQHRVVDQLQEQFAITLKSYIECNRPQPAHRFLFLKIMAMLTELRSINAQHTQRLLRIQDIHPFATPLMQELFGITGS
Chain of Estrogen receptor beta (Homo sapiens) (Q92731 whole entry, looked up, the tested form may be a part): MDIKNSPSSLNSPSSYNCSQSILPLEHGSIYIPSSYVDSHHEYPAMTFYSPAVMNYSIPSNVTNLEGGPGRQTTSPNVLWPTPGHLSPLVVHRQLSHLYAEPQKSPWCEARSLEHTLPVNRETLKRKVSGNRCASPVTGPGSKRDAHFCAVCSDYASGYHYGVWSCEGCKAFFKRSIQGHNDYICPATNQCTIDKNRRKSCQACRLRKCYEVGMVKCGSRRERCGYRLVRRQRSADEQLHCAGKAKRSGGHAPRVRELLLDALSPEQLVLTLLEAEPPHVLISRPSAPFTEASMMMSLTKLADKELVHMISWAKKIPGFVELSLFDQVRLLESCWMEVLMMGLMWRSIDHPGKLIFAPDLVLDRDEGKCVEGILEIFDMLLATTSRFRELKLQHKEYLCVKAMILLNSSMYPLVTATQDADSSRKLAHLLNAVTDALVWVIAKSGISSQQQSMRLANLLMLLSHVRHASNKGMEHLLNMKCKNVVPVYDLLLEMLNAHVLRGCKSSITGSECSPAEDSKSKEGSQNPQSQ
Chain of Estrogen receptor (Homo sapiens) (P03372 whole entry, looked up): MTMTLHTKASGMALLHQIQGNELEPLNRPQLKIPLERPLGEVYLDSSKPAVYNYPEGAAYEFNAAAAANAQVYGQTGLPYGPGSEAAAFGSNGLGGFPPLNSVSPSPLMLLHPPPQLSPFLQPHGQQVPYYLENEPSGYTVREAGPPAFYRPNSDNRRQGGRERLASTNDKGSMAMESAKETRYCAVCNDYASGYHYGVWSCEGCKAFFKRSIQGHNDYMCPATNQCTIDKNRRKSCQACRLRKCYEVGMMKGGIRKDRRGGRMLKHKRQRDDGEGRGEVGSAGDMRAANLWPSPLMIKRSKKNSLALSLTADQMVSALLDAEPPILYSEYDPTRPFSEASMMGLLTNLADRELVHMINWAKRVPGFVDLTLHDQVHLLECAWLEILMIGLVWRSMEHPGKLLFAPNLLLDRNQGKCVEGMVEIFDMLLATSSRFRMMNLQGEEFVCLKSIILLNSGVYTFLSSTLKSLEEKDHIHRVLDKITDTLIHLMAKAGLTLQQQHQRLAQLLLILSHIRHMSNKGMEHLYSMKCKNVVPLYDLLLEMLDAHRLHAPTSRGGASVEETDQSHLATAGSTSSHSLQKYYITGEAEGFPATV

On to `Cc1cccc(C)c1O`, for which the result in assay [1], in assay [2], in assay [3], in [4], in assay [5] and in [6] was inactive. For the same molecule, the call in [7] was inactive.

Broadly, the AC50 is the concentration giving half of the maximal activity seen. For `COc1cc(S(=O)(=O)O)c(C)cc1N=Nc1c(O)ccc2cc(S(=O)(=O)O)ccc12`, the call in assay [8], in assay [9], in [5], in assay [6], in [10] and in assay [12] was inactive. For the same molecule, the result in [7] was inactive. The AC50 in assay [11] is 50 µM (active) and 61.4 µM (active); in assay [12], 75.9 µM (active).

Consider `CCCCc1ccc2c(n1)[C@@H](c1ccc(OC)cc1C[C@H](C)C(=O)O)[C@H](C(=O)O)[C@H]2c1ccc2c(c1)OCO2`, for which the result in assay [8], in [4], in assay [5], in assay [6], in assay [10] and in assay [11] was inactive. Also, the result in [12] and in [7] was inactive. The AC50 in [2] is 5.46 µM (active).

Turning to `CNC(=O)[C@H]1O[C@@H](n2cnc3c(NCc4cc(Cl)ccc4OCc4cc(C)no4)ncnc32)[C@H](O)[C@@H]1N`, the result in assay [1], in [3], in assay [4], in assay [5], in [6] and in [10] was inactive. The result in [11], in assay [12] and in [7] was inactive. Also, the concentration at half-maximal activity (AC50) in [13] was 9.75 µM (active).

Take `CCOC(=O)C(C)(C)Oc1ccc(Cl)cc1`: the molecule was called inactive in [8], in assay [2], in assay [14], in assay [4], in [5] and in assay [6]. In addition, the molecule was called inactive in assay [10], in [12] and in assay [7].

Turning to `NC(=O)Cn1c(=O)cc(CCN2CCN(c3nccc4sccc34)CC2)c2ccc(F)cc21`, in assay [13], the AC50 is 2.1 µM (active). Also, the result in assay [5], in assay [6], in assay [10] and in assay [7] was inactive.

On to `CC(CO)OC(C)CO` (centres undefined) (tested in a mixture with another compound), for which the molecule was called inactive in assay [1], in assay [5], in assay [6], in [11], in [12] and in assay [7].

As for `Nc1ccc2c(c1)C(=O)c1ccccc1C2=O`, the outcome in [8], in [2], in assay [9], in [5], in assay [6] and in [7] was inactive.

As for `CN1CCN(Cc2cc(-c3ccc4[nH]c(=O)oc4c3)co2)[C@@H](c2ccc(F)cc2)C1`, the AC50 in assay [8] is 13.2 µM (active); in [13] it was 5.66 µM (active); in assay [15], 5.69 µM (active); in assay [16] it was 3.37 µM (active); in assay [14], 1.99 µM (active); in assay [17] it was 2.52 µM (active). Moreover, the AC50 in assay [9] was 12.7 µM (active); in assay [18] it was 5.79 µM (active); in assay [11] it was 10.1 µM (active). For the same molecule, the call in assay [7] was inactive.

On to `CC(C)c1ccc(C(=O)N=C(N)N)cc1S(C)(=O)=O`, for which the outcome in assay [1], in [2], in assay [4], in [5], in assay [6] and in assay [11] was inactive. Also, the result in [12] and in assay [7] was inactive.

For `Cc1nc(-c2ccc3c(c2)CCN(CCC2CCC(NC(=O)/C=C/c4ccc(F)cc4)CC2)CC3)no1` (centres undefined), the molecule was called inactive in assay [1], in assay [3], in [4], in assay [5], in [6] and in [11]. Moreover, the call in [12] and in [7] was inactive. Besides, the figures for the AC50 in assay [13], in assay [16] and in assay [17] were 1.03 µM (active), 0.068 µM (active) and 0.201 µM (active), respectively.

As to `FC(F)(F)C(F)(F)C(F)(F)C(F)(F)C(F)(F)C(F)(F)CCI`, the result in assay [1], in assay [5], in assay [6], in assay [11], in [12] and in assay [7] was inactive. Moreover, the AC50 in assay [13] was 3.3 µM (active).

`CC(=O)OCCOCCOCCOC(C)=O`: the AC50 in assay [1] is 33.4 µM (active). Besides, the call in [4], in [5], in assay [6], in [11], in [12] and in [7] was inactive.

The record behind these values is PubChem BioAssay (EPA / NIEHS).
